{
  "source": "PubChem BioAssay (NCATS)",
  "note": "Results filed as inconclusive are left out. Where a call stands in place of a potency, no number is given. Active and inactive are the calls of the source. Calls come from the whole dose curve; as a rule, active = well fitted inhibition curve with a large enough effect; inconclusive = small, poorly fitted or top-dose-only effect; inactive = no such curve, though single readings can be large or run the other way.",
  "data": [
    {"test": "qHTS for Inhibitors of ATXN expression: Validation (AID 588378); note: nearly all actives have a fitted effect of over 75% in size; note: potency is the fitted concentration of half-maximal effect", "details": "cell-based ATXN2 expression reporter assay, luminescence; series mostly up to 57.1 µM", "text": "Spinocerebellar ataxia type 2 (SCA2) is a multisystem neurodegenerative disease caused by a dominantly-acting mutation leading to expansion of a polyQ domain in the ataxin-2 protein (ATXN2). SCA2 patients develop progressive ataxia and later lose function in other neuronal systems. Prominent parkinsonian signs develop in some patients. Similar to many neurodegenerative disorders, no symptomatic or disease-modifying treatments are known.\nThe primary objective of project is to identify compounds inhibiting ATXN2 expression and to test them for efficacy in SCA2 mouse models. To this end, in a collaboration between Dr. Daniel Scoles and scientists at NCGC, a cell-based assay adapted to high-throughput screening has been developed to screen the NIH Molecular Libraries Small Molecule Repository (MLSMR).\nNIH Chemical Genomics Center [NCGC]\nNIH Molecular Libraries Probe Centers Network [MLPCN]\nAssay Submitter (PI): Stefan Pulst and Daniel Scoles, University of Utah\n4 ul of HEK293-ATXN2-FFLuc cell suspension (TBD cells/microL in phenol-red free DMEM) are dispensed into Greiner white solid bottom 1536-well assay plates, yielding a final well density of TBD cells/well. Plates are incubated for 2 hrs at 37 degrees C in 5% humidified CO2 to allow cell attachment. Compounds are then transferred via Kalypsys pin tool equipped with 1536-pin array (10nl slotted pins, V&P Scientific, San Diego, CA). In addition, duplicate serial dilutions of the control compounds ChemBridge 5553825, a previously identified ATXN2 expression inhibitor, and a known luciferase inhibitor, are pin-transferred. After incubation at 37 degrees C in 5% humidified CO2 for 24 hrs, CellTiter-Fluor reagent (1 ul) (Promega, Madison, WI) is then added and plates are incubated for 30 minutes, before being transferred to a ViewLux high-throughput CCD imager (PerkinElmer), wherein single end-point fluorescence measurements are acquired using the 405 nm excitation/525 nm emission filter set to assess cell viability. Next, Bright-Glo luciferase substrate detection reagent (3 ul) (Promega, Madison, WI) is added to each well and incubated for an additional 5 minutes. Luminescence is then measured on the ViewLux imager equipped with a clear emission filter using a 2 sec exposure.", "values": [
      {"compound": "CC(N)Cc1c[nH]c2ccc(O)cc12", "note": "(stereo not given)", "Potency": "inactive"},
      {"compound": "N[C@@H](Cn1ccc(=O)[nH]c1=O)C(=O)O", "Potency": "inactive"},
      {"compound": "CN1CCc2cc(O)cc3c2[C@H]1Cc1ccc(O)c(O)c1-3", "Potency": "inactive"},
      {"compound": "Clc1ccc(N2CC3CCC(C2)N3)nn1", "Potency": "inactive"},
      {"compound": "NCC(O)c1cc(O)c(O)cc1F", "note": "(stereo not given)", "Potency": "inactive"},
      {"compound": "CCN1C[C@@]2(COC)C3[C@@H](OC)C4[C@@H]1C3([C@@H]1C[C@]3(O)[C@H](OC(=O)c5ccccc5)[C@@H]1[C@]4(OC(C)=O)[C@@H](O)[C@@H]3OC)[C@H](OC)C[C@H]2O", "Potency": "inactive"},
      {"compound": "CC1(C(=O)O)C2CCC(O2)C1(C)C(=O)O", "note": "(stereo not given)", "Potency": "7.94 µM (active)"},
      {"compound": "N=C(N)c1ccc(CS(=O)(=O)F)cc1", "Potency": "inactive"},
      {"compound": "NC(=O)c1cc(N2CC2)c([N+](=O)[O-])cc1[N+](=O)[O-]", "Potency": "inactive"},
      {"compound": "OCc1cnc[nH]1", "Potency": "inactive"},
      {"compound": "C[C@@H]1O[C@@H](O[C@H]2C[C@@H](O)[C@]3(CO)[C@@H]4C(CC[C@]3(O)C2)[C@@]2(O)CC[C@H]([C@@H]3COC(=O)C3)[C@@]2(C)C[C@H]4O)[C@H](O)[C@H](O)[C@H]1O", "note": "(stereo not given in full)", "Potency": "1.78 µM (active)"},
      {"compound": "CC12NC(Cc3ccccc31)c1ccccc12", "note": "(stereo not given)", "Potency": "inactive"},
      {"compound": "CC(N)[C@H](O)c1ccc(O)c(O)c1", "note": "(stereo not given in full)", "Potency": "inactive"},
      {"compound": "C#CCN[C@H](C)Cc1ccccc1", "Potency": "inactive"},
      {"compound": "COc1ccc2c(c1)/C(=C/c1cnc[nH]1)C(=O)N2", "Potency": "2.82 µM (active)"},
      {"compound": "CC(C)(O)[C@@H]1C2OC(=O)[C@@H]1[C@]1(O)C[C@H]3O[C@]34C(=O)O[C@H]2[C@]14C", "note": "(tested in a mixture with another compound)", "Potency": "inactive"},
      {"compound": "NC(CCCCCP(=O)(O)O)C(=O)O", "note": "(stereo not given)", "Potency": "inactive"},
      {"compound": "CCCCCCCCCCCCCC(=O)O[C@@H]1[C@@H](C)[C@@]2(O)[C@@H](C=C(CO)C[C@@]3(O)C(=O)C(C)=C[C@@H]23)C2C(C)(C)[C@@]21OC(C)=O", "note": "(stereo not given in full)", "Potency": "inactive"},
      {"compound": "C[C@H](Cc1ccc2c(c1)OC(C(=O)O)(C(=O)O)O2)NC[C@H](O)c1cccc(Cl)c1", "Potency": "inactive"},
      {"compound": "N[C@@H](CCl)C(=O)O", "Potency": "inactive"},
      {"compound": "C=CCN(C1=NCCN1)c1c(Cl)cccc1Cl", "Potency": "inactive"},
      {"compound": "C=CCN1C[C@@H](C)N([C@H](c2ccc(C(=O)N(CC)CC)cc2)c2cccc(OC)c2)C[C@@H]1C", "Potency": "inactive"},
      {"compound": "CN1CC[C@@]2(C)c3cc(OC(=O)Nc4ccccc4)ccc3N(C)[C@@H]12", "Potency": "inactive"},
      {"compound": "C/C(O)=C(\\C#N)C(=O)Nc1cc(Br)ccc1Br", "Potency": "inactive"},
      {"compound": "CN(C(=O)Cc1ccc(Cl)c(Cl)c1)C(CN1CCCC1)c1cccc(OCC(=O)O)c1", "note": "(stereo not given)", "Potency": "inactive"},
      {"compound": "NC(C(=O)O)c1cc(=O)[nH]o1", "note": "(stereo not given)", "Potency": "inactive"},
      {"compound": "C[N+](C)(C)CC#CCN1CCCC1=O", "Potency": "inactive"},
      {"compound": "NC(=O)CI", "Potency": "inactive"},
      {"compound": "CCCN1CC[C@@H]2c3cc(O)ccc3CC[C@@H]21", "Potency": "inactive"},
      {"compound": "Cc1[nH]c2ccc(O)cc2c1CCN", "Potency": "inactive"},
      {"compound": "NNC(=O)c1ccc(O)cc1", "Potency": "inactive"},
      {"compound": "C=CCN1CC[C@]23c4c5ccc(O)c4O[C@H]2/C(=N/NC(=O)c2ccccc2)CC[C@@]3(O)[C@H]1C5", "Potency": "inactive"},
      {"compound": "CCn1cnc2c(Nc3cccc(Cl)c3)nc(N[C@@H]3CCCC[C@@H]3N)nc21", "Potency": "2.51 µM (active)"},
      {"compound": "C[N+]1(C)C2CCC1CC(OC(=O)c1c[nH]c3ccccc13)C2", "note": "(stereo not given)", "Potency": "inactive"},
      {"compound": "CC(C)(C)c1o[nH]c(=O)c1CC(N)C(=O)O", "note": "(stereo not given)", "Potency": "inactive"},
      {"compound": "CCCN(CCC)CCc1ccc(O)c(O)c1", "Potency": "inactive"},
      {"compound": "NCCc1ccc(S(=O)(=O)F)cc1", "Potency": "inactive"},
      {"compound": "O=[N+]([O-])/C=C/c1ccc2c(c1)OCO2", "Potency": "10 µM (active)"},
      {"compound": "C[N+]1(C)CCc2cc3c(cc2[C@H]1[C@@H]1OC(=O)c2c1ccc1c2OCO1)OCO3", "Potency": "inactive"},
      {"compound": "Ic1ccccc1CNC1C2CCN(CC2)C1C(c1ccccc1)c1ccccc1", "note": "(stereo not given)", "Potency": "12.6 µM (active)"}
    ]}
  ]
}
